Laboratory results: PubChem BioAssay (NCI)
The panel holds about 83,000 compounds, 20% with a hit somewhere; the sample as a whole holds those more often.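 Single-concentration screen, 48 h exposure, 96-well plates. Endpoint: percent growth. Below 10 = active.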 Values without a mark were called inactive. The source made the active and inactive calls.

tested on: ACHN renal; experiment: NCI-60 one-dose screen, 48 h (100 = growth as untreated, 0 = no growth, -100 = all killed); conditions: 10 µM unless noted

Row | SMILES | growth
1 | C=C1C(=O)O[C@H]2[C@H]1CC/C(COC(=O)NCCc1cccc(OC)c1)=C\CC[C@@]1(C)O[C@@H]21 | -9.71% (active)
2 | COc1ccccc1OCC(=O)Nc1sc2c(c1C(N)=O)CCC2 | 32.2%
3 | CCc1c(C(=O)Nc2ccc3ccccc3c2)[nH]c(C)c1C(C)=O | 98.6%
4 | CCC(=O)Oc1ccc2c(c1)CC[C@@H]1[C@@H]2CC[C@]2(C)C[C@H](OC(=O)CC)C[C@@H]12 | 73%
5 | COC(=O)CCCCN=Cc1c(O)c(O)c(C(C)C)c2cc(C)c(-c3c(C)cc4c(C(C)C)c(O)c(O)c(C=NCCCCC(=O)OC)c4c3O)c(O)c12 | 13.4%
6 | COc1ccc2c(c1)C(C)Cc1c(N(C)C)ncnc1N2C (stereo not drawn) | 46.8%
7 | Cc1ccc(S(=O)(=O)OCC(=O)Nc2ccc(C(=O)O)c(O)c2)cc1 | 102%
8 | O=C(O)c1ccc(-n2cc(CNc3ccc(C(F)(F)F)cc3)c(-c3ccccc3)n2)cc1 | 88.9%
9 | Cc1cc(C(=O)CSc2nc3ccccc3c(=O)[nH]2)c(C)n1C | 107%
10 | CC/C=C\C[C@H](O)C/C=C1/C(=O)C(Cl)=C[C@@H]1C/C=C\CCCC(=O)OC | -43.6% (active)
11 | CCSc1nnc(Nc2ccc(C(C)C)cc2)s1 | 91.1%
12 | Cc1ccc2nc(-c3c(N)n[nH]c3CCCO)[nH]c(=O)c2c1 | 115%
13 | COc1cc(C(=O)N2CCN(C(=O)c3ccco3)CC2)c(N)cc1OCc1ccccc1 | 99.6%
14 | O=C(Nc1cccc(Cl)c1)c1cc([N+](=O)[O-])ccc1O | 59.9%
15 | O=C(CNC(=O)c1cccc2ccccc12)Nc1ccccc1Oc1ccccc1 | 29.9%
16 | Nc1cccc2c1CN(C1CCC(=O)NC1=O)C2=O (stereo not drawn) | 105%
17 | Nc1ccc(S(=O)(=O)c2ccc(Cl)cc2)cc1 | 97.1%
18 | CNC(=O)c1cc(Oc2ccc3c(c2)sc2nc(-c4ccc(Cl)cc4)cn23)ccn1 | 79.3%
19 | Cc1cc(C)c2c(=O)[nH]c(SCC(=O)Nc3cccc(S(=O)(=O)N(C)C)c3)nc2n1 | 108%
20 | CSc1ccccc1C#C/C=C\C#Cc1ccccc1N1CCCC1=O | 57.9%

Row | SMILES | growth
21 | O=S(=O)(NCCCNc1cc(-c2cn(-c3ccccc3)nc2-c2cccc(O)c2)ccn1)c1ccc(Cl)cc1 | 17%
22 | CC(=O)Oc1cccc(OC(C)=O)c1OC(C)=O | 102%
23 | C=C1C(=O)O[C@H]2[C@H]1CC/C(COC(=O)NCCc1ccc(Br)cc1)=C\CC[C@@]1(C)O[C@@H]21 | -60.1% (active)
24 | O=S=Nc1ccc([N+](=O)[O-])cc1 | 80.8%
25 | COc1ccc(N=C2NN=C(c3ccc(F)cc3)CS2)cc1OC | 93.7%
26 | NC(C(=O)O)C(O)c1ccc(OCc2ccccc2)c(OCc2ccccc2)c1 (stereo not drawn) | 101%
27 | CC/C=C\C[C@H]1C/C=C2/C(=O)C(Cl)=C[C@@H]2C/C=C\CCCC(=O)O1 | -64.6% (active)
28 | Cc1sc2nc(CSc3nnc(-c4ccco4)o3)[nH]c(=O)c2c1C | 93.8%
29 | O=S(=O)(NCCCNc1cc(-c2cn(-c3ccccc3)nc2-c2cccc(O)c2)ccn1)c1cccc2ccccc12 | 29.8%
30 | CN(C)c1nc(N)c(N=O)c(N)n1 | 109%
31 | O=C1NC(Cc2c[nH]c3ccccc23)C(=O)N1Cc1ccc(Cl)cc1 (stereo not drawn) | 95%
32 | COC(=O)c1ccc(C)cc1 | 116%
33 | COC(=O)CCCCCN=Cc1c(O)c(O)c(C(C)C)c2cc(C)c(-c3c(C)cc4c(C(C)C)c(O)c(O)c(C=NCCCCCC(=O)OC)c4c3O)c(O)c12 | 15.5%
34 | O=S(=O)(NCCCNc1nccc(-c2c(-c3ccc(F)c(O)c3)nc3sccn23)n1)c1ccc(Cl)cc1 | 65.9%
35 | COc1ncc(-c2ccc3ncnc(Nc4cccc(Cl)c4)c3c2)cc1N(S(C)(=O)=O)S(C)(=O)=O | 22%
36 | CC(Br)C(O)c1cc2c(cc1Br)OCO2 (stereo not drawn) | 109%
37 | O=S(=O)(NCCCNc1cc(-c2cn(-c3ccccc3)nc2-c2cccc(O)c2)ccn1)c1ccc(Br)cc1 | 10.2%
38 | COc1ccc2c(c1)NC(=O)CN2c1nc(C)nc2ccccc12 | 26.9%
39 | NC(=O)c1c(NC(=O)c2ccc3c(c2)OCO3)sc2c1CCC(=O)C2 | -57.7% (active)

tested on: CAKI-1 renal; experiment: as above; conditions: 10 µM unless noted

Row | SMILES | growth
40 | C=C1C(=O)O[C@H]2[C@H]1CC/C(COC(=O)NCCc1cccc(OC)c1)=C\CC[C@@]1(C)O[C@@H]21 | 8.84% (active)
41 | COc1ccccc1OCC(=O)Nc1sc2c(c1C(N)=O)CCC2 | 63.7%
42 | CCc1c(C(=O)Nc2ccc3ccccc3c2)[nH]c(C)c1C(C)=O | 86.4%
43 | CCC(=O)Oc1ccc2c(c1)CC[C@@H]1[C@@H]2CC[C@]2(C)C[C@H](OC(=O)CC)C[C@@H]12 | 64.8%
44 | COC(=O)CCCCN=Cc1c(O)c(O)c(C(C)C)c2cc(C)c(-c3c(C)cc4c(C(C)C)c(O)c(O)c(C=NCCCCC(=O)OC)c4c3O)c(O)c12 | 50.8%
45 | COc1ccc2c(c1)C(C)Cc1c(N(C)C)ncnc1N2C (stereo not drawn) | 37.6%
46 | Cc1ccc(S(=O)(=O)OCC(=O)Nc2ccc(C(=O)O)c(O)c2)cc1 | 102%
47 | O=C(O)c1ccc(-n2cc(CNc3ccc(C(F)(F)F)cc3)c(-c3ccccc3)n2)cc1 | 87.2%
48 | Cc1cc(C(=O)CSc2nc3ccccc3c(=O)[nH]2)c(C)n1C | 95.9%
49 | CC/C=C\C[C@H](O)C/C=C1/C(=O)C(Cl)=C[C@@H]1C/C=C\CCCC(=O)OC | 13.2%
50 | CCSc1nnc(Nc2ccc(C(C)C)cc2)s1 | 83.7%
51 | Cc1ccc2nc(-c3c(N)n[nH]c3CCCO)[nH]c(=O)c2c1 | 112%
52 | COc1cc(C(=O)N2CCN(C(=O)c3ccco3)CC2)c(N)cc1OCc1ccccc1 | 105%
53 | O=C(Nc1cccc(Cl)c1)c1cc([N+](=O)[O-])ccc1O | 52.6%
54 | O=C(CNC(=O)c1cccc2ccccc12)Nc1ccccc1Oc1ccccc1 | 31.6%
55 | Nc1cccc2c1CN(C1CCC(=O)NC1=O)C2=O (stereo not drawn) | 95.6%
56 | Nc1ccc(S(=O)(=O)c2ccc(Cl)cc2)cc1 | 93.6%
57 | CNC(=O)c1cc(Oc2ccc3c(c2)sc2nc(-c4ccc(Cl)cc4)cn23)ccn1 | 78.8%
58 | Cc1cc(C)c2c(=O)[nH]c(SCC(=O)Nc3cccc(S(=O)(=O)N(C)C)c3)nc2n1 | 107%
59 | CSc1ccccc1C#C/C=C\C#Cc1ccccc1N1CCCC1=O | 70.2%

Row | SMILES | growth
60 | O=S(=O)(NCCCNc1cc(-c2cn(-c3ccccc3)nc2-c2cccc(O)c2)ccn1)c1ccc(Cl)cc1 | 15.3%
61 | CC(=O)Oc1cccc(OC(C)=O)c1OC(C)=O | 84%
62 | C=C1C(=O)O[C@H]2[C@H]1CC/C(COC(=O)NCCc1ccc(Br)cc1)=C\CC[C@@]1(C)O[C@@H]21 | 22.6%
63 | O=S=Nc1ccc([N+](=O)[O-])cc1 | 78.9%
64 | COc1ccc(N=C2NN=C(c3ccc(F)cc3)CS2)cc1OC | 84.9%
65 | NC(C(=O)O)C(O)c1ccc(OCc2ccccc2)c(OCc2ccccc2)c1 (stereo not drawn) | 93.3%
66 | CC/C=C\C[C@H]1C/C=C2/C(=O)C(Cl)=C[C@@H]2C/C=C\CCCC(=O)O1 | 2.64% (active)
67 | Cc1sc2nc(CSc3nnc(-c4ccco4)o3)[nH]c(=O)c2c1C | 99.9%
68 | O=S(=O)(NCCCNc1cc(-c2cn(-c3ccccc3)nc2-c2cccc(O)c2)ccn1)c1cccc2ccccc12 | 28.7%
69 | CN(C)c1nc(N)c(N=O)c(N)n1 | 103%
70 | O=C1NC(Cc2c[nH]c3ccccc23)C(=O)N1Cc1ccc(Cl)cc1 (stereo not drawn) | 86.9%
71 | COC(=O)c1ccc(C)cc1 | 97%
72 | COC(=O)CCCCCN=Cc1c(O)c(O)c(C(C)C)c2cc(C)c(-c3c(C)cc4c(C(C)C)c(O)c(O)c(C=NCCCCCC(=O)OC)c4c3O)c(O)c12 | 55.6%
73 | O=S(=O)(NCCCNc1nccc(-c2c(-c3ccc(F)c(O)c3)nc3sccn23)n1)c1ccc(Cl)cc1 | 54.7%
74 | COc1ncc(-c2ccc3ncnc(Nc4cccc(Cl)c4)c3c2)cc1N(S(C)(=O)=O)S(C)(=O)=O | 26.8%
75 | CC(Br)C(O)c1cc2c(cc1Br)OCO2 (stereo not drawn) | 90.5%
76 | O=S(=O)(NCCCNc1cc(-c2cn(-c3ccccc3)nc2-c2cccc(O)c2)ccn1)c1ccc(Br)cc1 | 13%
77 | COc1ccc2c(c1)NC(=O)CN2c1nc(C)nc2ccccc12 | 29.3%
78 | NC(=O)c1c(NC(=O)c2ccc3c(c2)OCO3)sc2c1CCC(=O)C2 | -80% (active)
